{"source": "PubChem BioAssay AID1159580", "about": "(chemical genetic matrix, 2015)", "assay": "chemical genetic growth profiling, strain panel (AID 1159580);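 further: tested at 20 µM; growth read once vehicle control cultures reached saturation at 30 °C; 1 = growth at the plate median or of vehicle wells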", "settings": "growth OD", "note": "“And” between values parts separate entries of the source, which are not always exact repeats. Equal values may be shown once. The campaign covered roughly 5,500 compounds. About 2,000 (36%) were called active. Inconclusive results (about 18%) are left out. The list shows a part of the results. Values without a mark were called inactive. No stated cut-off is given here; in the data, active means normalized growth mostly below about 0.91 (no sharp cut-off); inconclusive means no clear call, values can overlap the other calls; inactive means mostly above about 0.92."}
{"smiles": "COC(=O)c1c(C)cc(OC(=O)c2c(C)cc(O)c(C=O)c2O)c(C)c1O", "values": [{"measurement": "normalized growth", "setting": "S. cerevisiae deletion strains, locus YAL013W, strain DEP1, stronger effect = lower value", "value": 0.93}, {"measurement": "normalized growth", "setting": "S. cerevisiae deletion strains, locus YBR021W, strain FUR4, stronger effect = lower value", "value": 1.05}, {"measurement": "normalized growth", "setting": "S. cerevisiae deletion strains, locus YBR229C, strain ROT2, stronger effect = lower value", "value": 1}, {"measurement": "normalized growth", "setting": "S. cerevisiae deletion strains, locus YCL029C, strain bik1, stronger effect = lower value", "value": 0.994}, {"measurement": "normalized growth", "setting": "S. cerevisiae deletion strains, locus YDL035C, strain GPR1, stronger effect = lower value", "value": 0.994}, {"measurement": "normalized growth", "setting": "S. cerevisiae deletion strains, locus YDL074C, strain BRE1, stronger effect = lower value", "value": 1.03}, {"measurement": "normalized growth", "setting": "S. cerevisiae deletion strains, locus YDL101C, strain DUN1, stronger effect = lower value", "value": 1.01}, {"measurement": "normalized growth", "setting": "S. cerevisiae deletion strains, locus YDL185W, strain tfp1, stronger effect = lower value", "value": 0.991}, {"measurement": "normalized growth", "setting": "S. cerevisiae deletion strains, locus YDL192W, strain arf1, stronger effect = lower value", "value": 0.934}, {"measurement": "normalized growth", "setting": "S. cerevisiae deletion strains, locus YDR101C, strain arx1, stronger effect = lower value", "value": 0.994}, {"measurement": "normalized growth", "setting": "S. cerevisiae deletion strains, locus YDR162C, strain NBP2, stronger effect = lower value", "value": 0.899}, {"measurement": "normalized growth", "setting": "S. cerevisiae deletion strains, locus YDR318W, strain mcm21, stronger effect = lower value", "value": 0.934}, {"measurement": "normalized growth", "setting": "S. cerevisiae deletion strains, locus YDR388W, stronger effect = lower value", "value": 0.988}, {"measurement": "normalized growth", "setting": "S. cerevisiae deletion strains, locus YDR502C, strain sam2, stronger effect = lower value", "value": 0.984}, {"measurement": "normalized growth", "setting": "S. cerevisiae deletion strains, locus YEL061C, strain CIN8, stronger effect = lower value", "value": 0.971}, {"measurement": "normalized growth", "setting": "S. cerevisiae deletion strains, locus YER110C, stronger effect = lower value", "value": 1.03}, {"measurement": "normalized growth", "setting": "S. cerevisiae deletion strains, locus YER155C, strain BEM2, stronger effect = lower value", "value": 1.03}, {"measurement": "normalized growth", "setting": "S. cerevisiae deletion strains, locus YER167W, strain BCK2, stronger effect = lower value", "value": 0.999}, {"measurement": "normalized growth", "setting": "S. cerevisiae deletion strains, locus YGL078C, strain dbp3, stronger effect = lower value", "value": 1.01}, {"measurement": "normalized growth", "setting": "S. cerevisiae deletion strains, locus YGL086W, strain mad1, stronger effect = lower value", "value": 0.942}, {"measurement": "normalized growth", "setting": "S. cerevisiae deletion strains, locus YGL248W, strain PDE1, stronger effect = lower value", "value": 0.98}, {"measurement": "normalized growth", "setting": "S. cerevisiae deletion strains, locus YGR078C, strain PAC10, stronger effect = lower value", "value": 0.971}, {"measurement": "normalized growth", "setting": "S. cerevisiae deletion strains, locus YGR135W, strain pre9, stronger effect = lower value", "value": "0.893 (active)"}, {"measurement": "normalized growth", "setting": "S. cerevisiae deletion strains, locus YGR229C, strain SMI1, stronger effect = lower value", "value": 0.919}, {"measurement": "normalized growth", "setting": "S. cerevisiae deletion strains, locus YGR252W, strain gcn5, stronger effect = lower value", "value": 1.01}, {"measurement": "normalized growth", "setting": "S. cerevisiae deletion strains, locus YHR030C, strain SLT2, stronger effect = lower value", "value": "0.999 and 0.975"}, {"measurement": "normalized growth", "setting": "S. cerevisiae deletion strains, locus YHR079C, strain IRE1 (second series), stronger effect = lower value", "value": 0.999}, {"measurement": "normalized growth", "setting": "S. cerevisiae deletion strains, locus YHR079C, strain IRE1, stronger effect = lower value", "value": 0.978}, {"measurement": "normalized growth", "setting": "S. cerevisiae deletion strains, locus YHR094C, strain hxt1, stronger effect = lower value", "value": 1}, {"measurement": "normalized growth", "setting": "S. cerevisiae deletion strains, locus YHR129C, strain ARP1, stronger effect = lower value", "value": 0.963}, {"measurement": "normalized growth", "setting": "S. cerevisiae deletion strains, locus YHR200W, strain rpn10, stronger effect = lower value", "value": 0.962}, {"measurement": "normalized growth", "setting": "S. cerevisiae deletion strains, locus YIL066C, strain RNR3, stronger effect = lower value", "value": 0.985}, {"measurement": "normalized growth", "setting": "S. cerevisiae deletion strains, locus YIL073C, strain SPO22, stronger effect = lower value", "value": 1.02}, {"measurement": "normalized growth", "setting": "S. cerevisiae deletion strains, locus YIL125W, strain kgd1, stronger effect = lower value", "value": 0.991}, {"measurement": "normalized growth", "setting": "S. cerevisiae deletion strains, locus YIR030C, strain dcg1, stronger effect = lower value", "value": 1.03}, {"measurement": "normalized growth", "setting": "S. cerevisiae deletion strains, locus YJL095W, strain BCK1, stronger effect = lower value", "value": "0.975 and 0.987"}, {"measurement": "normalized growth", "setting": "S. cerevisiae deletion strains, locus YJL134W, strain LCB3, stronger effect = lower value", "value": 1.01}, {"measurement": "normalized growth", "setting": "S. cerevisiae deletion strains, locus YJL168C, strain set2, stronger effect = lower value", "value": 1.01}, {"measurement": "normalized growth", "setting": "S. cerevisiae deletion strains, locus YJL187C, strain SWE1 (second series), stronger effect = lower value", "value": 0.972}, {"measurement": "normalized growth", "setting": "S. cerevisiae deletion strains, locus YJR043C, strain POL32, stronger effect = lower value", "value": 0.971}, {"measurement": "normalized growth", "setting": "S. cerevisiae deletion strains, locus YJR066W, strain TOR1, stronger effect = lower value", "value": 0.919}, {"measurement": "normalized growth", "setting": "S. cerevisiae deletion strains, locus YKL068W, stronger effect = lower value", "value": 1.03}, {"measurement": "normalized growth", "setting": "S. cerevisiae deletion strains, locus YKL085W, strain MDH1 (second series), stronger effect = lower value", "value": 0.987}, {"measurement": "normalized growth", "setting": "S. cerevisiae deletion strains, locus YKL085W, strain MDH1, stronger effect = lower value", "value": 0.987}, {"measurement": "normalized growth", "setting": "S. cerevisiae deletion strains, locus YKR001C, strain vps1, stronger effect = lower value", "value": "0.891 (active)"}, {"measurement": "normalized growth", "setting": "S. cerevisiae deletion strains, locus YLR039C, strain RIC1, stronger effect = lower value", "value": 0.947}, {"measurement": "normalized growth", "setting": "S. cerevisiae deletion strains, locus YLR058C, strain SHM2, stronger effect = lower value", "value": 0.957}, {"measurement": "normalized growth", "setting": "S. cerevisiae deletion strains, locus YLR102C, strain apc9, stronger effect = lower value", "value": 1.02}, {"measurement": "normalized growth", "setting": "S. cerevisiae deletion strains, locus YLR113W, strain HOG1, stronger effect = lower value", "value": 0.995}, {"measurement": "normalized growth", "setting": "S. cerevisiae deletion strains, locus YLR262C, strain YPT6, stronger effect = lower value", "value": 0.933}, {"measurement": "normalized growth", "setting": "S. cerevisiae deletion strains, locus YLR268W, strain sec22, stronger effect = lower value", "value": 0.916}, {"measurement": "normalized growth", "setting": "S. cerevisiae deletion strains, locus YLR330W, strain CHS5, stronger effect = lower value", "value": 1.01}, {"measurement": "normalized growth", "setting": "S. cerevisiae deletion strains, locus YLR342W, strain FKS1 (second series), stronger effect = lower value", "value": 1.07}, {"measurement": "normalized growth", "setting": "S. cerevisiae deletion strains, locus YLR371W, strain rom2, stronger effect = lower value", "value": 0.99}, {"measurement": "normalized growth", "setting": "S. cerevisiae deletion strains, locus YLR418C, strain cdc73, stronger effect = lower value", "value": 0.924}, {"measurement": "normalized growth", "setting": "S. cerevisiae deletion strains, locus YML016C, strain PPZ1, stronger effect = lower value", "value": 1}, {"measurement": "normalized growth", "setting": "S. cerevisiae deletion strains, locus YML032C, strain rad52, stronger effect = lower value", "value": 0.96}, {"measurement": "normalized growth", "setting": "S. cerevisiae deletion strains, locus YML124C, strain tub3, stronger effect = lower value", "value": 1}, {"measurement": "normalized growth", "setting": "S. cerevisiae deletion strains, locus YMR078C, strain ctf18, stronger effect = lower value", "value": 1.02}, {"measurement": "normalized growth", "setting": "S. cerevisiae deletion strains, locus YMR223W, strain ubp8, stronger effect = lower value", "value": 0.938}, {"measurement": "normalized growth", "setting": "S. cerevisiae deletion strains, locus YMR263W, strain SAP30, stronger effect = lower value", "value": 0.987}, {"measurement": "normalized growth", "setting": "S. cerevisiae deletion strains, locus YMR307W, strain GAS1, stronger effect = lower value", "value": 0.789}, {"measurement": "normalized growth", "setting": "S. cerevisiae deletion strains, locus YNL067W, strain RPL9B, stronger effect = lower value", "value": 0.972}, {"measurement": "normalized growth", "setting": "S. cerevisiae deletion strains, locus YNL183C, strain NPR1, stronger effect = lower value", "value": 0.917}, {"measurement": "normalized growth", "setting": "S. cerevisiae deletion strains, locus YNL233W, strain BNI4, stronger effect = lower value", "value": 0.982}, {"measurement": "normalized growth", "setting": "S. cerevisiae deletion strains, locus YNL250W, strain rad50, stronger effect = lower value", "value": 0.988}, {"measurement": "normalized growth", "setting": "S. cerevisiae deletion strains, locus YNL271C, strain bni1, stronger effect = lower value", "value": 1.03}, {"measurement": "normalized growth", "setting": "S. cerevisiae deletion strains, locus YNL298W, strain CLA4, stronger effect = lower value", "value": 1.01}, {"measurement": "normalized growth", "setting": "S. cerevisiae deletion strains, locus YNL307C, strain MCK1, stronger effect = lower value", "value": 1.01}, {"measurement": "normalized growth", "setting": "S. cerevisiae deletion strains, locus YNR052C, strain pop2, stronger effect = lower value", "value": 1}, {"measurement": "normalized growth", "setting": "S. cerevisiae deletion strains, locus YOL006C, strain TOP1, stronger effect = lower value", "value": 1.06}, {"measurement": "normalized growth", "setting": "S. cerevisiae deletion strains, locus YOL012C, strain htz1", "value": 0.816}, {"measurement": "normalized growth", "setting": "S. cerevisiae deletion strains, locus YOL147C, strain pex11, stronger effect = lower value", "value": 1.04}, {"measurement": "normalized growth", "setting": "S. cerevisiae deletion strains, locus YOR061W, strain CKA2, stronger effect = lower value", "value": 1}, {"measurement": "normalized growth", "setting": "S. cerevisiae deletion strains, locus YOR069W, strain VPS5, stronger effect = lower value", "value": 1}, {"measurement": "normalized growth", "setting": "S. cerevisiae deletion strains, locus YOR136W, strain idh2, stronger effect = lower value", "value": 1.02}, {"measurement": "normalized growth", "setting": "S. cerevisiae deletion strains, locus YOR144C, strain elg1, stronger effect = lower value", "value": 1.01}, {"measurement": "normalized growth", "setting": "S. cerevisiae deletion strains, locus YOR184W, strain ser1, stronger effect = lower value", "value": 0.931}, {"measurement": "normalized growth", "setting": "S. cerevisiae deletion strains, locus YOR231W, strain MKK1, stronger effect = lower value", "value": 0.981}, {"measurement": "normalized growth", "setting": "S. cerevisiae deletion strains, locus YOR316C, strain cot1, stronger effect = lower value", "value": 1.03}, {"measurement": "normalized growth", "setting": "S. cerevisiae deletion strains, locus YPL256C, strain CLN2, stronger effect = lower value", "value": 0.988}, {"measurement": "normalized growth", "setting": "S. cerevisiae deletion strains, locus YPR119W, strain clb2, stronger effect = lower value", "value": 0.996}, {"measurement": "normalized growth", "setting": "S. cerevisiae deletion strains, locus YPR141C, strain kar3, stronger effect = lower value", "value": 1}, {"measurement": "normalized growth", "setting": "S. cerevisiae deletion strains, locus YPR163C, strain tif3, stronger effect = lower value", "value": 1.01}, {"measurement": "normalized growth", "setting": "S. cerevisiae deletion strains, locus YPR167C, strain met16, stronger effect = lower value", "value": 0.963}, {"measurement": "normalized growth", "setting": "S. cerevisiae deletion strains, strain wtn01, stronger effect = lower value", "value": 0.948}, {"measurement": "normalized growth", "setting": "S. cerevisiae strains, strain wild type, stronger effect = lower value", "value": 0.926}]}
